Source: paper PMC7862700, “An all-to-all approach to the identification of sequence-specific readers for epigenetic DNA modifications on cytosine”

Assays:
Experiment in all cases: DAPPL (digital affinity profiling via proximity ligation, sequencing); 10 mM Tris-HCl pH 7.5, 50 mM NaCl, 1 mM DTT, 4% glycerol, room temperature, 30 min; GST-TFs on glutathione beads, 16-mer random dsDNA library, 0.1% formaldehyde crosslink after washing; high values mean tight binding
FEV = target: T1, FEV (Homo sapiens, UniProt Q99581 1-238); conditions: protein: recombinant; tags: N-terminal GST; dsDNA, one strand shown
T1 sequence: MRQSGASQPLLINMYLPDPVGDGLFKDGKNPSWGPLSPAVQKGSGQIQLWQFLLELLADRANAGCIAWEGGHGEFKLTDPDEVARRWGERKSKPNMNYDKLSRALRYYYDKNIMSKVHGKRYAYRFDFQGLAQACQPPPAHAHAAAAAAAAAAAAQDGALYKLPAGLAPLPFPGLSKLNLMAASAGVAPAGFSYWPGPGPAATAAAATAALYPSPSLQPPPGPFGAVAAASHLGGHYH
Summary of the method: (§1)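 Binding signal is each hexamer's read frequency for a factor divided by its frequency in the tag-only sample. The factors were GST-fused human transcription factors from yeast, captured on glutathione beads, DNA-barcoded and pooled with that sample. Pools were incubated with 200 nmole of a random double-stranded 16-mer DNA library in Tris/NaCl/DTT/glycerol buffer at room temperature for 30 min, then washed, crosslinked with 0.1% formaldehyde, proximity-ligated with BsaI/T4 ligase (1 h, 37 °C), PCR-amplified and sequenced on an Illumina NextSeq500.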

ETV5 = ETV5 (Homo sapiens, UniProt P41161 1-510); conditions: protein: recombinant; tags: N-terminal GST; dsDNA, one strand shown
Summary of the method: as §1

HSF1 = HSF1 (Homo sapiens, UniProt Q00613 1-529); conditions: protein: recombinant; tags: N-terminal GST; chain copies: 3; dsDNA, one strand shown
Summary of the method: as §1

SPIC = target: T2, SPIC (Homo sapiens, UniProt Q8N5J4 1-248); conditions: protein: recombinant; tags: N-terminal GST; dsDNA, one strand shown
T2 sequence: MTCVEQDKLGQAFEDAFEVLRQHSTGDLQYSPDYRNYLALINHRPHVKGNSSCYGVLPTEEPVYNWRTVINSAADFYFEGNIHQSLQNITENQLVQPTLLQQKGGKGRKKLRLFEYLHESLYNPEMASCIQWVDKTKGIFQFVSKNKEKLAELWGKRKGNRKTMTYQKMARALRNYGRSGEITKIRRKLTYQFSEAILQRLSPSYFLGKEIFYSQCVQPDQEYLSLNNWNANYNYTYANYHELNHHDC
Summary of the method: as §1

ELF4 = ELF4 (Homo sapiens, UniProt Q99607 1-663); conditions: protein: recombinant; tags: N-terminal GST; dsDNA, one strand shown
Summary of the method: as §1

ELK4 = target: T3, ELK4 (Homo sapiens, UniProt P28324-2 1-405); conditions: protein: recombinant; tags: N-terminal GST; dsDNA, one strand shown
T3 sequence: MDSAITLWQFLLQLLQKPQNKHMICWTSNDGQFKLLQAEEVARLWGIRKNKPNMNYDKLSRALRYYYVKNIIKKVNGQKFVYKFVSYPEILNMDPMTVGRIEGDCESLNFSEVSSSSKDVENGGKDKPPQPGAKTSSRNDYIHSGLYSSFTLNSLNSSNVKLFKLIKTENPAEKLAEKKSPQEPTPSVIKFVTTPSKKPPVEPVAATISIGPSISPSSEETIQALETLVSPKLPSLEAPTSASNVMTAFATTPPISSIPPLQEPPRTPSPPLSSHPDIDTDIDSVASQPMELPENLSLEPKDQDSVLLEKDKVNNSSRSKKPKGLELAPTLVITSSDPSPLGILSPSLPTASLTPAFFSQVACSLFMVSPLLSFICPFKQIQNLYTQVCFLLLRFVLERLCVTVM
Summary of the method: as §1

ETV2 = target: T4, ETV2 (Homo sapiens, UniProt O00321 1-342); conditions: protein: recombinant; tags: N-terminal GST; dsDNA, one strand shown
T4 sequence: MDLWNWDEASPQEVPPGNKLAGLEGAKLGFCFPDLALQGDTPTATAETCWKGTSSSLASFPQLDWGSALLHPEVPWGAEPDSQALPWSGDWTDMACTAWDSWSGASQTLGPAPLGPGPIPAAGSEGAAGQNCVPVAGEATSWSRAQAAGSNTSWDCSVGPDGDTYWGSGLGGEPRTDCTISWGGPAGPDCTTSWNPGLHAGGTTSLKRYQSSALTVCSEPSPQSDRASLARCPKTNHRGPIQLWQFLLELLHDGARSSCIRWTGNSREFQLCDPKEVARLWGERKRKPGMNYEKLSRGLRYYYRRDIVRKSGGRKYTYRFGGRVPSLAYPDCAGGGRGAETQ
Summary of the method: as §1

ELF3 = target: T5, ELF3 (Homo sapiens, UniProt P78545 1-371); conditions: protein: recombinant; tags: N-terminal GST; dsDNA, one strand shown
T5 sequence: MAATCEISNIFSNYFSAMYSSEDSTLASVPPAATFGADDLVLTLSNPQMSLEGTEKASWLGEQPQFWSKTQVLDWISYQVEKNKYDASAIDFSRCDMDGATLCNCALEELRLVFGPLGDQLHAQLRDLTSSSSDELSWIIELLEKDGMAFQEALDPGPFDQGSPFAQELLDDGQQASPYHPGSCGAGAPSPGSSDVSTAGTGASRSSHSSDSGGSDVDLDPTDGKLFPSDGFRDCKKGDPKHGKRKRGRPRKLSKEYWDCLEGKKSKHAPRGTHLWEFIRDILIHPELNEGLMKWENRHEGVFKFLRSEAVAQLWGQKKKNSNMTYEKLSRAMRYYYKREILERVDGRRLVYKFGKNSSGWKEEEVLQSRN
Summary of the method: as §1

CRX = CRX (Homo sapiens, UniProt O43186 1-299); conditions: protein: recombinant; tags: N-terminal GST; dsDNA, one strand shown
Summary of the method: as §1

ETV1 = ETV1 (Homo sapiens, UniProt P50549 1-477); conditions: protein: recombinant; tags: N-terminal GST; dsDNA, one strand shown
Summary of the method: as §1

ERF = target: T6, ERF (Homo sapiens, UniProt P50548 1-548); conditions: protein: recombinant; tags: N-terminal GST; dsDNA, one strand shown
T6 sequence: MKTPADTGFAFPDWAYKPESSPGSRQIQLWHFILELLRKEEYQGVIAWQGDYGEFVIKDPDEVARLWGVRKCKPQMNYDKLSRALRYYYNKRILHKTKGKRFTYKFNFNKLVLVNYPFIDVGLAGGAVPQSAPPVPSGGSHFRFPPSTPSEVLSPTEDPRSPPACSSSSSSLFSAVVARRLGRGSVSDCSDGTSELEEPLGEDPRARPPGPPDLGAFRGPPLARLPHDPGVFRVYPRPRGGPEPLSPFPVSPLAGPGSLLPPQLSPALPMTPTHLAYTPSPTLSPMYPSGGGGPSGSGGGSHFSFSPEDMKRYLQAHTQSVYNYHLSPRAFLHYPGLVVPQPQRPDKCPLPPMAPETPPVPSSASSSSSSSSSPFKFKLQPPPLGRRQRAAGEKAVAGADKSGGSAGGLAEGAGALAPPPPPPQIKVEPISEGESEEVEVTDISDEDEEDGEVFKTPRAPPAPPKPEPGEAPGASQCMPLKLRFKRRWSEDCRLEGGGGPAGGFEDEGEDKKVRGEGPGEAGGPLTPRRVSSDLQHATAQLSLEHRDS
Summary of the method: as §1

ETV3L = target: T7, ETV3L (Homo sapiens, UniProt Q6ZN32 1-361); conditions: protein: recombinant; tags: N-terminal GST; dsDNA, one strand shown
T7 sequence: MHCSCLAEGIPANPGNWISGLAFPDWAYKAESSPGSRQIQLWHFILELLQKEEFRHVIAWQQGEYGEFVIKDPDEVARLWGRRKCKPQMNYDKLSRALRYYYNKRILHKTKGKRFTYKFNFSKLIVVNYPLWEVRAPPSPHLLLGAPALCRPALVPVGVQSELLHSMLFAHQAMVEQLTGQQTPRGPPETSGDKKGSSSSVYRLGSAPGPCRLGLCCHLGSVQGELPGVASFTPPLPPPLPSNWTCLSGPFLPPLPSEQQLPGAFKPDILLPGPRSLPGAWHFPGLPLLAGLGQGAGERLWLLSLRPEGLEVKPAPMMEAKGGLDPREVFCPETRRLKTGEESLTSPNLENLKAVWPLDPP
Summary of the method: as §1

ETS2 = target: T8, ETS2 (Homo sapiens, UniProt P15036 1-469); conditions: protein: recombinant; tags: N-terminal GST; dsDNA, one strand shown
T8 sequence: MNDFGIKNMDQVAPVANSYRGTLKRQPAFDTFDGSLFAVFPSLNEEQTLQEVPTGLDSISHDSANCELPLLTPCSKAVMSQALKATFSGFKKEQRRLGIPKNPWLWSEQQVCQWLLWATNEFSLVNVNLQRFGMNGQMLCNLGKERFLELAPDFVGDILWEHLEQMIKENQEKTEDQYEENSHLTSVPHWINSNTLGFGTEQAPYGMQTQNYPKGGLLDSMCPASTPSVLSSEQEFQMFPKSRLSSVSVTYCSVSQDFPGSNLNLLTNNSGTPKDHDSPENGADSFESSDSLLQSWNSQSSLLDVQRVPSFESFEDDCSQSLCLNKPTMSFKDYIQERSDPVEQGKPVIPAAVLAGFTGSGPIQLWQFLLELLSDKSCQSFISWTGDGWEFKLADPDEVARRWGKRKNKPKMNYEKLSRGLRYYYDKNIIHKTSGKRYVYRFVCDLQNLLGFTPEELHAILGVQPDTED
Summary of the method: as §1

SPDEF = target: T9, SPDEF (Homo sapiens, UniProt O95238 1-335); conditions: protein: recombinant; tags: N-terminal GST; dsDNA, one strand shown
T9 sequence: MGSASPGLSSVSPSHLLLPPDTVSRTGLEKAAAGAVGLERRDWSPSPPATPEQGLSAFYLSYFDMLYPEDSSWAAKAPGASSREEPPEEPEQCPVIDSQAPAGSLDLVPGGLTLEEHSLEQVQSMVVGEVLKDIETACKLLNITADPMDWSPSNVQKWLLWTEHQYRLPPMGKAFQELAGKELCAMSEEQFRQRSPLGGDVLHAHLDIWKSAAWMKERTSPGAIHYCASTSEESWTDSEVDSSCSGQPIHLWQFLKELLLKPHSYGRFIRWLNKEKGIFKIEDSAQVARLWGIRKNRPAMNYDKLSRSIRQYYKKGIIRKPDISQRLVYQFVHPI
Summary of the method: as §1

ETV7 = target: T10, ETV7 (Homo sapiens, UniProt Q9Y603 1-341); conditions: protein: recombinant; tags: N-terminal GST; dsDNA, one strand shown
T10 sequence: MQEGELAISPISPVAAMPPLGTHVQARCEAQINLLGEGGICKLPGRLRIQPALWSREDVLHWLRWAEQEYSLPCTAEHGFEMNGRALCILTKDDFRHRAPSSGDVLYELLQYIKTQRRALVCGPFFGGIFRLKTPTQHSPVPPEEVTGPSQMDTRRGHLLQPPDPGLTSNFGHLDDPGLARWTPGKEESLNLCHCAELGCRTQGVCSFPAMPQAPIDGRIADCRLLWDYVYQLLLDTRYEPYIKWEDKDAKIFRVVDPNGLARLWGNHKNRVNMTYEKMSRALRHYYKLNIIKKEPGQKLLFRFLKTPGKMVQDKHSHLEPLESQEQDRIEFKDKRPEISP
Summary of the method: as §1

ELF5 = target: T11, ELF5 (Homo sapiens, UniProt Q9UKW6-2 1-255); conditions: protein: recombinant; tags: N-terminal GST; dsDNA, one strand shown
T11 sequence: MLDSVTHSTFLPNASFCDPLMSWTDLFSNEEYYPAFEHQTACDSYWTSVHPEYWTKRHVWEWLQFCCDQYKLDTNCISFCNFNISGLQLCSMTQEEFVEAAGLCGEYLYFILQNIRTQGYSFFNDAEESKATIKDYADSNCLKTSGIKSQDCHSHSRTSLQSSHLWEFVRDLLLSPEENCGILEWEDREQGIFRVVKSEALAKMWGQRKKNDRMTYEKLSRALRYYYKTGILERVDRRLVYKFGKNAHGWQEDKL
Summary of the method: as §1

ETV3 = target: T12, ETV3 (Homo sapiens, UniProt P41162-2 1-143); conditions: protein: recombinant; tags: N-terminal GST; dsDNA, one strand shown
T12 sequence: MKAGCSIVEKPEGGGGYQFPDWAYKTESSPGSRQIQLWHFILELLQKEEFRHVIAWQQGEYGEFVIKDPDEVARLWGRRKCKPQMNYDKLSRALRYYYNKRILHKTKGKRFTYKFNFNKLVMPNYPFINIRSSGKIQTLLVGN
Summary of the method: as §1

ETV6 = ETV6 (Homo sapiens, UniProt P41212 1-452); conditions: protein: recombinant; tags: N-terminal GST; dsDNA, one strand shown
Summary of the method: as §1

Chain of ETV1 (P50549 whole entry): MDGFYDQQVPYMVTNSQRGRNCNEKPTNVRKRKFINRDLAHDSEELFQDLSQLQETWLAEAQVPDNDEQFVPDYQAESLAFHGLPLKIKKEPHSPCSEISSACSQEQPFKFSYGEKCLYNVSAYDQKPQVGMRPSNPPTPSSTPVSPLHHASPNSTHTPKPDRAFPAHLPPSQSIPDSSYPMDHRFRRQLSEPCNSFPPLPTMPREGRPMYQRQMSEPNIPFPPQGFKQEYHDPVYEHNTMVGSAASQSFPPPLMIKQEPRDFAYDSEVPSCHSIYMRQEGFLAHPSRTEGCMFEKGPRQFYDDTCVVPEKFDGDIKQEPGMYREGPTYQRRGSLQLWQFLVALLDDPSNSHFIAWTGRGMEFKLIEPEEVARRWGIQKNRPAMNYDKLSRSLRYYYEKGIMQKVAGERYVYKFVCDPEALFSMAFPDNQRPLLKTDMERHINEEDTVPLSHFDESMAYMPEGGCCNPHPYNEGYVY
Chain of ETV5 (P41161 whole entry): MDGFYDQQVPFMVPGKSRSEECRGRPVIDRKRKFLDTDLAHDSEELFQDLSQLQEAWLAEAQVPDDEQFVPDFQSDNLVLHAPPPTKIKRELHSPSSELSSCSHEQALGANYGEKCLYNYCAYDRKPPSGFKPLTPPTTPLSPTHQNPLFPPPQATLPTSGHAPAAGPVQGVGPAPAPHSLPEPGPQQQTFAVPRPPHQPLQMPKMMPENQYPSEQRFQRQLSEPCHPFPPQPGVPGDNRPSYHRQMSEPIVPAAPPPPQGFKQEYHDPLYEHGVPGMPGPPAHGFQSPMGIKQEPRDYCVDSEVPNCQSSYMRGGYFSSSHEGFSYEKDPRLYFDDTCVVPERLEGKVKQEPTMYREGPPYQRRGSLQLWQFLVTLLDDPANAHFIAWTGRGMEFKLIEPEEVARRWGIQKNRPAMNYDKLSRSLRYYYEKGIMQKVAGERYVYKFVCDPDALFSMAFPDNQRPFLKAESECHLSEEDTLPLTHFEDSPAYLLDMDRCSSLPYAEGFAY
Chain of ETV6 (P41212 whole entry): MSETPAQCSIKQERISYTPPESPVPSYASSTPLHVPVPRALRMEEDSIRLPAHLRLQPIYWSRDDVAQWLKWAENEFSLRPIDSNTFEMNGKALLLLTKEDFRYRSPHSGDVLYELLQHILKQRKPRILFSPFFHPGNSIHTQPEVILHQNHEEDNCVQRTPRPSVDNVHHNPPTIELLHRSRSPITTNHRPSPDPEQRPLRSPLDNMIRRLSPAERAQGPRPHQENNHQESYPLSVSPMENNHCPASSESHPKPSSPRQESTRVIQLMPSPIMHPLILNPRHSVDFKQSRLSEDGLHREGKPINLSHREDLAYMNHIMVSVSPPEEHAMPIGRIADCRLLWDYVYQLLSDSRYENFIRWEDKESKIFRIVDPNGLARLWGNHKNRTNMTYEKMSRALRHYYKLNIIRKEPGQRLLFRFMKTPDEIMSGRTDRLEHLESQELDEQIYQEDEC
Chain of ELF4 (Q99607 whole entry): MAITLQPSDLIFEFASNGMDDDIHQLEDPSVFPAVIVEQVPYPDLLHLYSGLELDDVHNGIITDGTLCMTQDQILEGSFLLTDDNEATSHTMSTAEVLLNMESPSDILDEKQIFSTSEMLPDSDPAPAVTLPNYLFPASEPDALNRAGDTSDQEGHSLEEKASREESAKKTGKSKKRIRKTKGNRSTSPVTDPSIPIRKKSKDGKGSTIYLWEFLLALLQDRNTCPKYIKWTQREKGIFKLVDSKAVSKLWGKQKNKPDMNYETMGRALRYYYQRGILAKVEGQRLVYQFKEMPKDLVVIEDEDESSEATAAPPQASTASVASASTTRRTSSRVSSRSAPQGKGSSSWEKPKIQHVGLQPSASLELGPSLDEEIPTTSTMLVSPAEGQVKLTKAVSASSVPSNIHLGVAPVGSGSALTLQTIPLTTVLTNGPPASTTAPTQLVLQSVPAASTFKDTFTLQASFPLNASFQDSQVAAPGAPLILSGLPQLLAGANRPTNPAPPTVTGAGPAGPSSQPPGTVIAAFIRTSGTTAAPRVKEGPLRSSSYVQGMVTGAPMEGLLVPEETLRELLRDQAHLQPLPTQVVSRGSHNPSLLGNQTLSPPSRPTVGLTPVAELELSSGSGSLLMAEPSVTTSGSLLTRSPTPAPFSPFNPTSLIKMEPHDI
Chain of CRX (O43186 whole entry): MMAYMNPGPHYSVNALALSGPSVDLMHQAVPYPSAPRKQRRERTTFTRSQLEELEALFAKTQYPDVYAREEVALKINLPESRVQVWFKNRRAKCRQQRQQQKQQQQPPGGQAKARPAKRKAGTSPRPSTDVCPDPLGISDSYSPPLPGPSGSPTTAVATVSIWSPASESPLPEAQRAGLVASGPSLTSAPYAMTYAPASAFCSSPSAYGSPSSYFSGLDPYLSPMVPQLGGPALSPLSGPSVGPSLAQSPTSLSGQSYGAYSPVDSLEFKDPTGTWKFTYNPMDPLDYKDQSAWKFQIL
Chain of HSF1 (Q00613 whole entry): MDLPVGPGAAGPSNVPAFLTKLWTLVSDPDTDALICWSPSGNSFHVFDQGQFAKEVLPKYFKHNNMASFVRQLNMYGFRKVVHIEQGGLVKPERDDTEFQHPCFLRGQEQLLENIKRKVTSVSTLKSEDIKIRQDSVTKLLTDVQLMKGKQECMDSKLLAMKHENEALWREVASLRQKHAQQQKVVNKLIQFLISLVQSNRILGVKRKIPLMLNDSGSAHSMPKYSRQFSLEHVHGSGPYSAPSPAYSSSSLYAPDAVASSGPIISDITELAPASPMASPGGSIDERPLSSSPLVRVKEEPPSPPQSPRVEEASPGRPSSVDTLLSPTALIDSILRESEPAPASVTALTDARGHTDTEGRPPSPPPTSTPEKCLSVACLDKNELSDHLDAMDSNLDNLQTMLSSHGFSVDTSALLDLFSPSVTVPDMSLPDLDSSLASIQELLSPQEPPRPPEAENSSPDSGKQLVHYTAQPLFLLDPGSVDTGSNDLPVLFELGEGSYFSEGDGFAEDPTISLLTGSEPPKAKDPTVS

CGACTT
binding signal (FEV): 2 fold enrichment (6-mer frequency, TF over GST control) | binding signal (ETV5): 1.65 fold enrichment (6-mer frequency, TF over GST control) | binding signal (HSF1): 1.57 fold enrichment (6-mer frequency, TF over GST control) | binding signal (SPIC): 1.65 fold enrichment (6-mer frequency, TF over GST control) | binding signal (ELF4): 1.69 fold enrichment (6-mer frequency, TF over GST control) | binding signal (ELK4): 1.97 fold enrichment (6-mer frequency, TF over GST control) | binding signal (ETV2): 1.72 fold enrichment (6-mer frequency, TF over GST control) | binding signal (ELF3): 1.7 fold enrichment (6-mer frequency, TF over GST control) | binding signal (CRX): 1.74 fold enrichment (6-mer frequency, TF over GST control) | binding signal (ETV1): 1.72 fold enrichment (6-mer frequency, TF over GST control) | binding signal (ERF): 1.62 fold enrichment (6-mer frequency, TF over GST control) | binding signal (ETV3L): 1.62 fold enrichment (6-mer frequency, TF over GST control) | binding signal (ETS2): 1.76 fold enrichment (6-mer frequency, TF over GST control) | binding signal (SPDEF): 1.54 fold enrichment (6-mer frequency, TF over GST control) | binding signal (ETV7): 1.53 fold enrichment (6-mer frequency, TF over GST control) | binding signal (ELF5): 1.72 fold enrichment (6-mer frequency, TF over GST control) | binding signal (ETV3): 1.78 fold enrichment (6-mer frequency, TF over GST control) | binding signal (ETV6): 1.79 fold enrichment (6-mer frequency, TF over GST control)
